The supplement of paper PMC10849652
About 7,900 targets were measured; listed, in parts, are those with a hit and a random draw of the rest. About 0.6% of all pairs of compound and target were hits. A number with no mark means an inactive call.

Assays:
Assay in all cases: log2 fold change, soluble protein after heating vs DMSO (PISA); higher = thermal stabilisation; K562 cells, 10 uM, 30 min; active = over 0.2 and 3.5 SD of the protein, either way, in both replicates (recomputed)
[1] = compound: CN1CCN(CCOc2cc(OC3CCOCC3)c3c(Nc4c(Cl)ccc5c4OCO5)ncnc3c2)CC1 [saracatinib]
Outline: (§1)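 Values are thermal stability changes relative to control samples and are taken from duplicates. They are stated as log2 fold changes. Before quantification by TMTpro 16plex LC-MS/MS with equalised channel sums, K562 cells at 2×10^6 cells/mL were treated with 10 μM compound for 30 min, heated in aliquots for 3 min across 48°C-58°C, pooled, extracted in PBS with 0.5% NP-40 at 4°C, and centrifuged at 21,000xg for 90 min to give the soluble supernatant.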

[2] = compound: CN1CCN(c2nc(C3=C(c4c[nH]c5ccccc45)C(=O)NC3=O)c3ccccc3n2)CC1 [sotrastaurin]
Outline: as §1

[3] = compound: CN1CC[C@H](c2c(O)cc(O)c3c(=O)cc(-c4ccccc4Cl)oc23)[C@H](O)C1 [alvocidib]
Outline: as §1

[4] = compound: CN1CCc2c(c3ccccc3n2Cc2ccc(C(=O)NO)cc2)C1 [Tubastatin A]
Outline: as §1

[5] = compound: CNC(=O)C1=CC=CC=C1NC2=NC(=NC=C2Cl)NC3=C(C=C(C=C3)N4CCOCC4)OC
Outline: as §1

[6] = compound: CNC(=O)c1ccc(Nc2ncc(C(F)(F)F)c(NCc3nccnc3N(C)S(C)(=O)=O)n2)cc1 [defactinib]
Outline: as §1

[7] = compound: CNCc1ccc(-c2[nH]c3cc(F)cc4c3c2CCNC4=O)cc1 [rucaparib]
Outline: as §1

[8] = compound: CNc1nc(-c2ccc3c(N)n[nH]c3c2)cc(N2C[C@@H](C(=O)NC3CCCCC3)CC[C@H]2C)n1
Outline: as §1

[9] = compound: COC(=O)N[C@@H](C)CNc1nccc(-c2cn(C(C)C)nc2-c2cc(Cl)cc(NS(C)(=O)=O)c2F)n1 [encorafenib]
Outline: as §1

[10] = compound: COC(=O)[C@H](CCSC)NC(=O)C1=C(C=C(C=C1)NC[C@H](CS)N)C2=CC=CC=C2
Outline: as §1

[11] = compound: COC1=CC=C(C=C1)CN2C=CC3=C2C=C(C=C3)C(=O)NO
Outline: as §1

[12] = compound: CON(C)C(=O)N1N=C(c2cc(F)ccc2F)S[C@@]1(CCCN)c1ccccc1 [filanesib]
Outline: as §1

[13] = compound: CO[C@H]1C[C@@H]2CC[C@@H](C)[C@@](O)(O2)C(=O)C(=O)N2CCCC[C@H]2C(=O)O[C@H]([C@H](C)C[C@@H]2CC[C@H](n3cnnn3)[C@H](OC)C2)CC(=O)[C@H](C)/C=C(\C)[C@@H](O)[C@@H](OC)C(=O)[C@H](C)C[C@H](C)/C=C/C=C/C=C/1C [zotarolimus]
Outline: as §1

[14] = compound: COc1cc(C(=O)O)ccc1NC(=O)[C@@H]1N[C@@H](CC(C)(C)C)[C@](C#N)(c2ccc(Cl)cc2F)[C@H]1c1cccc(Cl)c1F [idasanutlin]
Outline: as §1

[15] = compound: COc1cc(Nc2ncc3c(n2)-c2ccc(Cl)cc2C(c2c(F)cccc2OC)=NC3)ccc1C(=O)O [alisertib]
Outline: as §1

[16] = compound: COc1cc2nc(-c3cc(F)ccc3O)nc(N[C@@H]3CNC[C@H]3C(C)(C)O)c2cc1OC
Outline: as §1

[17] = compound: COc1cc2ncnc(Nc3ccc(F)c(Cl)c3)c2cc1OCCCN1CCOCC1 [gefitinib]
Outline: as §1

[18] = compound: COc1cccc2cc(-c3nc([C@H]4CC[C@H](C(=O)O)CC4)n4ncnc(N)c34)[nH]c12
Outline: as §1

[19] = compound: CS(=O)(=O)CCNCc1ccc(-c2ccc3ncnc(Nc4ccc(OCc5cccc(F)c5)c(Cl)c4)c3c2)o1 [lapatinib]
Outline: as §1

[20] = compound: CS(=O)(=O)N1CCN(Cc2cc3nc(-c4cccc5[nH]ncc45)nc(N4CCOCC4)c3s2)CC1 [pictilisib]
Outline: as §1

UniProt P49366, sequence (P49366 whole entry, looked up): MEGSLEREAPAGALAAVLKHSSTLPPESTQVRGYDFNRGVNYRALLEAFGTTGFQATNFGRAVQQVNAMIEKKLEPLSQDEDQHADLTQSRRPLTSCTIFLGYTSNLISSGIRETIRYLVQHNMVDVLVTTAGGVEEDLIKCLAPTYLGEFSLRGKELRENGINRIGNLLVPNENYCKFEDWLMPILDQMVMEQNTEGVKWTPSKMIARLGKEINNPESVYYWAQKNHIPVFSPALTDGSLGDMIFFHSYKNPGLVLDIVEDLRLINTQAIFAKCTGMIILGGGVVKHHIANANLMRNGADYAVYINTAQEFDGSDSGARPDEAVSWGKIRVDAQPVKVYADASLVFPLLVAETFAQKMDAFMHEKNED
UniProt Q7Z2Z2, sequence (Q7Z2Z2 whole entry, looked up): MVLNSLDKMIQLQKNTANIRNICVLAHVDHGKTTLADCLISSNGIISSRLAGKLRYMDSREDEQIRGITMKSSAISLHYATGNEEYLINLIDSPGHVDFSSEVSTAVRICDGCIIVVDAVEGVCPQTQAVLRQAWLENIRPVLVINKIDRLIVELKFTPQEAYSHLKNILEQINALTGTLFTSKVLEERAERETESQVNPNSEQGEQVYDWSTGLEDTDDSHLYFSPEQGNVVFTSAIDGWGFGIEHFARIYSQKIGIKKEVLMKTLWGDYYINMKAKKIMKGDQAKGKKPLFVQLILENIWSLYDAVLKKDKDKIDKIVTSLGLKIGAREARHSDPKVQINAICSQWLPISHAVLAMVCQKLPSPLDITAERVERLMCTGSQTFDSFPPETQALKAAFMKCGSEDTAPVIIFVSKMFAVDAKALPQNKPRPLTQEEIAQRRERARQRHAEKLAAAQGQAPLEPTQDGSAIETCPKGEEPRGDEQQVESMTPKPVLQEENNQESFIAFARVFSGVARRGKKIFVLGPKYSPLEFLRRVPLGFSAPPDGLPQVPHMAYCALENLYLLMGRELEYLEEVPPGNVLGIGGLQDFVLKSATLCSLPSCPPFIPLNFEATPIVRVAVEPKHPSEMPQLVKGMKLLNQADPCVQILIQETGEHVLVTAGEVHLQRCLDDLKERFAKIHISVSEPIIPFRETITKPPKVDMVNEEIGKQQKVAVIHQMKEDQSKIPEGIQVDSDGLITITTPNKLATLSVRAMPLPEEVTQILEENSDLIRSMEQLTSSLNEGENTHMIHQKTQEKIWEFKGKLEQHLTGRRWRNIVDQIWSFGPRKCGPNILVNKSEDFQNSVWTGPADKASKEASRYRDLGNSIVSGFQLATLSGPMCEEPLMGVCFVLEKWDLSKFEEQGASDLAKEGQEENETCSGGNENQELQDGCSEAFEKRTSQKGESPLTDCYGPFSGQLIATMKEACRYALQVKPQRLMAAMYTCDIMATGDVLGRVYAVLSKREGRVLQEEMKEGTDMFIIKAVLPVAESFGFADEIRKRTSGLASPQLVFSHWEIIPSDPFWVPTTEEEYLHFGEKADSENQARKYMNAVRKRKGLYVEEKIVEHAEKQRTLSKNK
UniProt P50570, sequence (P50570 whole entry, looked up): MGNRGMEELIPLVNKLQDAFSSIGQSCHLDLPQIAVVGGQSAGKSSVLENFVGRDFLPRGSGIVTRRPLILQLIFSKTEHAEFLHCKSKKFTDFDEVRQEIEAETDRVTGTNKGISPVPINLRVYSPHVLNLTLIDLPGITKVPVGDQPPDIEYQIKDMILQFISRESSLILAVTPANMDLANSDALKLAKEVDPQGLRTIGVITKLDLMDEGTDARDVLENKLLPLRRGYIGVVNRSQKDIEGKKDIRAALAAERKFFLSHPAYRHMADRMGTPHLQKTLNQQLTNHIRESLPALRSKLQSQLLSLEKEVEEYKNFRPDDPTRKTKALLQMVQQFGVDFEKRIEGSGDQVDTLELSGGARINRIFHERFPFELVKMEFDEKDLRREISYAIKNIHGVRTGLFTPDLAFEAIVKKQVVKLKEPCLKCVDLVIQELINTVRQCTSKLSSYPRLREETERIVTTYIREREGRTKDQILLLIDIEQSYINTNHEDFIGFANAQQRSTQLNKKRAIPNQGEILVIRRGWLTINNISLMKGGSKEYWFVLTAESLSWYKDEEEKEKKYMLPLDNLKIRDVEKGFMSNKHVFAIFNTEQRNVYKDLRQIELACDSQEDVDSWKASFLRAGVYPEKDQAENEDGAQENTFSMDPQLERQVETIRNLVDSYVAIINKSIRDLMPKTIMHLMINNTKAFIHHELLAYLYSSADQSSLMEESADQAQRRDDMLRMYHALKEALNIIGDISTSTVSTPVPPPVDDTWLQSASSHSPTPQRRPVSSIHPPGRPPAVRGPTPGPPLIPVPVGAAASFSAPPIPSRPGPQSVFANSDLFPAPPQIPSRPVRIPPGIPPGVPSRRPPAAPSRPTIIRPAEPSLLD
UniProt Q13011, sequence (Q13011 whole entry, looked up): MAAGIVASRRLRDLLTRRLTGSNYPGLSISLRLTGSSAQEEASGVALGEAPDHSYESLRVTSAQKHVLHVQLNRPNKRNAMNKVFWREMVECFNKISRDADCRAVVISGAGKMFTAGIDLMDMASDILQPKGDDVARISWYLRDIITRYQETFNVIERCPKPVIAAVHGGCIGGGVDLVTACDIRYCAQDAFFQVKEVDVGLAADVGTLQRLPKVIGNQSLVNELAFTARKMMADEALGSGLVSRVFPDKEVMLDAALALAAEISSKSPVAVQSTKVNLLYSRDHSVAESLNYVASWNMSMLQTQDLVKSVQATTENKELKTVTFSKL
UniProt O00148, sequence (O00148 whole entry, looked up): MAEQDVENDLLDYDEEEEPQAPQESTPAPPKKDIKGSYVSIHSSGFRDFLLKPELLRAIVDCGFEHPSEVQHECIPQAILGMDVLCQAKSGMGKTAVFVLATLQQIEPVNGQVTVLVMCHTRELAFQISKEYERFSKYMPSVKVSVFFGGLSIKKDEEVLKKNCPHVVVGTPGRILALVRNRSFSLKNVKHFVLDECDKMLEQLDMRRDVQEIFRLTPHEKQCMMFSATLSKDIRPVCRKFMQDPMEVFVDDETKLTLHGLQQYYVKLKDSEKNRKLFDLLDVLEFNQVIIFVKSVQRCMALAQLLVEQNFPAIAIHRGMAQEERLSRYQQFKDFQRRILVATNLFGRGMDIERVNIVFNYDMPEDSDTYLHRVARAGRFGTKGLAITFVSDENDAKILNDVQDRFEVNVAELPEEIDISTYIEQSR
UniProt O76075, sequence (O76075 whole entry, looked up): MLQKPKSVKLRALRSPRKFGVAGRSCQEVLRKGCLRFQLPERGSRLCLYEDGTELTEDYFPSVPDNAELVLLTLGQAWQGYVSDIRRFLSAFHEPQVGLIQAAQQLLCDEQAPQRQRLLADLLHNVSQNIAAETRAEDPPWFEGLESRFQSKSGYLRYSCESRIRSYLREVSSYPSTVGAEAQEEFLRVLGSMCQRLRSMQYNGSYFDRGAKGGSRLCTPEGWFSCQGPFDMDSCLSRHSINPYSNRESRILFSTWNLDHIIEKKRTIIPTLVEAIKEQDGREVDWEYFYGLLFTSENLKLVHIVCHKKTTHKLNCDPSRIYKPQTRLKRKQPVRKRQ
UniProt Q9BSJ8, sequence (Q9BSJ8 whole entry, looked up): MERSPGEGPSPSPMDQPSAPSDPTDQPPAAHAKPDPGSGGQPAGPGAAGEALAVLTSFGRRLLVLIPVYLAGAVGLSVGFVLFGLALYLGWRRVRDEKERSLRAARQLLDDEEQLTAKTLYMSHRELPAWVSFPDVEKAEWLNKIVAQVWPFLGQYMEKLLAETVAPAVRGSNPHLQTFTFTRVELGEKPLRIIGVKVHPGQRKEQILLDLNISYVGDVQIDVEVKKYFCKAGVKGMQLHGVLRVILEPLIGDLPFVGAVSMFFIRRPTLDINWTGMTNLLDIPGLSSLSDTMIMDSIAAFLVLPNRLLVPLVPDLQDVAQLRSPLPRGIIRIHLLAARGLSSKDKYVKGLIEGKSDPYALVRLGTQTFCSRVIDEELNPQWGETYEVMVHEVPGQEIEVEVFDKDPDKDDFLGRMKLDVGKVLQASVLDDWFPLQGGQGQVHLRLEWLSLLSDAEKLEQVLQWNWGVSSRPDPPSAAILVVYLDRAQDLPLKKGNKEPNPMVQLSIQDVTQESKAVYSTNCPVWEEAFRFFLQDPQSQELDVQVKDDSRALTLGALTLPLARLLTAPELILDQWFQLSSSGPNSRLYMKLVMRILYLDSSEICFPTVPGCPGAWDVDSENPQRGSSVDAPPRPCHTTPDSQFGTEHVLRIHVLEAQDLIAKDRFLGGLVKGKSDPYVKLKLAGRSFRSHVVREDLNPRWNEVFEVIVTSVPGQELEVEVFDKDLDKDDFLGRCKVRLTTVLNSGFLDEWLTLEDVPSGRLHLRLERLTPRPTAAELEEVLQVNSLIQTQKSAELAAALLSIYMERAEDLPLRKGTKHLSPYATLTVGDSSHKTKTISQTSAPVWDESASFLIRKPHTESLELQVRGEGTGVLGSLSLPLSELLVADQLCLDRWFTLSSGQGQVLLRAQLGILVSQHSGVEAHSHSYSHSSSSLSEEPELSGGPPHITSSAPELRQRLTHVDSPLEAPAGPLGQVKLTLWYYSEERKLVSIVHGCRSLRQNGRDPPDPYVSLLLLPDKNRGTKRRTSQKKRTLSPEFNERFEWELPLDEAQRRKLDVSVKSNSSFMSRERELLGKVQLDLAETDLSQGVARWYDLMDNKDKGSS

ESYT1 isoform 2 (UniProt Q9BSJ8) showed a log2 fold change [1] of -0.148, a log2 fold change [2] of -0.208 and a log2 fold change [3] of -0.05. The log2 fold change [4] was 0.031, the log2 fold change [5] was -0.034 and the log2 fold change [6] was -0.043. For the same target, the log2 fold change [7] was 0.154, the log2 fold change [8] was 0.099 and the log2 fold change [9] was 0.175. It also gave a log2 fold change [10] of -0.099, a log2 fold change [11] of 0.042 and a log2 fold change [12] of 0.013. The log2 fold change [13] was 0.08, the log2 fold change [14] was 0.08 and the log2 fold change [15] was -0.094. For the same target, the log2 fold change [16] was 0.008, the log2 fold change [17] was 0.053 and the log2 fold change [18] was -0.122. For the same target, the log2 fold change [19] was 0.089 and the log2 fold change [20] was -0.038.
DDX39A (UniProt O00148) showed a log2 fold change [1] of 0.018, a log2 fold change [2] of -0.149 and a log2 fold change [3] of -0.061. It also gave a log2 fold change [4] of 0.007, a log2 fold change [5] of -0.143 and a log2 fold change [6] of -0.213. It also gave a log2 fold change [7] of 0.111, a log2 fold change [8] of -0.041 and a log2 fold change [9] of -0.016. The log2 fold change [10] was -0.032, the log2 fold change [11] was 0.135 and the log2 fold change [12] was -0.021. It also gave a log2 fold change [13] of -0.017, a log2 fold change [14] of -0.093 and a log2 fold change [15] of 0.066. For the same target, the log2 fold change [16] was -0.16, the log2 fold change [17] was -0.015 and the log2 fold change [18] was -0.028. For the same target, the log2 fold change [19] was -0.007 and the log2 fold change [20] was 0.012.
With DNM2 (UniProt P50570) the log2 fold change [1] was -0.028, the log2 fold change [2] was 0.043 and the log2 fold change [3] was -0.074. The log2 fold change [4] was 0, the log2 fold change [5] was -0.027 and the log2 fold change [6] was -0.02. The log2 fold change [7] was 0.035, the log2 fold change [8] was 0.029 and the log2 fold change [9] was 0.009. It also gave a log2 fold change [10] of -0.03, a log2 fold change [11] of -0.022 and a log2 fold change [12] of -0.107. For the same target, the log2 fold change [13] was 0.016, the log2 fold change [14] was -0.078 and the log2 fold change [15] was -0.073. For the same target, the log2 fold change [16] was 0.099, the log2 fold change [17] was 0.002 and the log2 fold change [18] was 0.023. It also gave a log2 fold change [19] of -0.026 and a log2 fold change [20] of 0.021.
With FADS1, A0A0A0MR51 the log2 fold change [1] was 0.013, the log2 fold change [2] was -0.061 and the log2 fold change [3] was -0.086. It also gave a log2 fold change [4] of 0.15, a log2 fold change [5] of 0.112 and a log2 fold change [6] of -0.022. The log2 fold change [7] was 0.005, the log2 fold change [8] was 0.027 and the log2 fold change [9] was 0.004. For the same target, the log2 fold change [10] was 0, the log2 fold change [11] was -0.31 (active) and the log2 fold change [12] was -0.112. The log2 fold change [13] was -0.004, the log2 fold change [14] was 0.055 and the log2 fold change [15] was -0.007. For the same target, the log2 fold change [16] was -0.111, the log2 fold change [17] was 0.049 and the log2 fold change [18] was 0.009. It also gave a log2 fold change [19] of 0.044 and a log2 fold change [20] of -0.092.
For EFL1 (UniProt Q7Z2Z2), the log2 fold change [1] was -0.036, the log2 fold change [2] was -0.004 and the log2 fold change [3] was -0.038. It also gave a log2 fold change [4] of -0.007, a log2 fold change [5] of -0.014 and a log2 fold change [6] of -0.022. The log2 fold change [7] was 0.015, the log2 fold change [8] was 0.019 and the log2 fold change [9] was 0.033. The log2 fold change [10] was -0.014, the log2 fold change [11] was -0.021 and the log2 fold change [12] was -0.069. It also gave a log2 fold change [13] of 0.022, a log2 fold change [14] of -0.071 and a log2 fold change [15] of -0.013. The log2 fold change [16] was 0.042, the log2 fold change [17] was 0.019 and the log2 fold change [18] was 0.033. The log2 fold change [19] was -0.034 and the log2 fold change [20] was -0.016.
In the case of ECH1 (UniProt Q13011), the log2 fold change [1] is reported as -0.037, the log2 fold change [2] is reported as 0.727 (active) and the log2 fold change [3] is reported as 0.053. For the same target, the log2 fold change [4] was 0.519 (active), the log2 fold change [5] was 0.122 and the log2 fold change [6] was -0.023. It also gave a log2 fold change [7] of -0.012, a log2 fold change [8] of -0.031 and a log2 fold change [9] of -0.035. It also gave a log2 fold change [10] of -0.024, a log2 fold change [11] of -0.008 and a log2 fold change [12] of -0.215. The log2 fold change [13] was -0.05, the log2 fold change [14] was -0.134 and the log2 fold change [15] was 0.033. For the same target, the log2 fold change [16] was 0.045, the log2 fold change [17] was -0.032 and the log2 fold change [18] was 0.02. It also gave a log2 fold change [19] of -0.011 and a log2 fold change [20] of 0.033.
DFFB (UniProt O76075) gave a log2 fold change [1] of 0.017, a log2 fold change [2] of 0.052 and a log2 fold change [3] of -0.038. It also gave a log2 fold change [4] of 0.07, a log2 fold change [5] of 0.009 and a log2 fold change [6] of 0.024. For the same target, the log2 fold change [7] was 0.049, the log2 fold change [8] was -0.016 and the log2 fold change [9] was -0.019. For the same target, the log2 fold change [10] was 0.033, the log2 fold change [11] was -0.016 and the log2 fold change [12] was -0.141. It also gave a log2 fold change [13] of -0.093, a log2 fold change [14] of -0.03 and a log2 fold change [15] of -0.004. It also gave a log2 fold change [16] of 0.06, a log2 fold change [17] of -0.054 and a log2 fold change [18] of 0.041. It also gave a log2 fold change [19] of -0.015 and a log2 fold change [20] of -0.074.
DHPS (UniProt P49366) was tested, and the log2 fold change [1] was 0.087, the log2 fold change [2] was 0.043 and the log2 fold change [3] was -0.013. For the same target, the log2 fold change [4] was 0.005, the log2 fold change [5] was -0.026 and the log2 fold change [6] was -0.027. For the same target, the log2 fold change [7] was -0.018, the log2 fold change [8] was -0.053 and the log2 fold change [9] was -0.012. The log2 fold change [10] was -0.011, the log2 fold change [11] was 0.268 (active) and the log2 fold change [12] was -0.024. The log2 fold change [13] was -0.001, the log2 fold change [14] was 0.03 and the log2 fold change [15] was -0.033. The log2 fold change [16] was -0.047, the log2 fold change [17] was -0.018 and the log2 fold change [18] was 0.063. The log2 fold change [19] was 0.05 and the log2 fold change [20] was 0.024.
